Experimental data from PubChem BioAssay (EPA / NIEHS).
Calls of active or inactive are those of the source. The calls were made as follows: active = hit-call score of the fitted dose curve at least 0.9, where 1 is the maximum; inactive = score below 0.9.

Tests used:
Conditions in all cases: mRNA level, 48 h; actives raise or lower the signal
[1] = read-out: Glutathione S-Transferase (GSTA2), GSTA2 (gene 2939); test: LTEA_HepaRG_GSTA2: Life Technologies and Expression Analysis (LTEA) Assay for Glutathione S-Transferase (GSTA2) using HepaRG (AID 2283497)
Method in brief: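 Human HepaRG cells, plated 48 h, then exposed in serum-free induction medium for 48 h to eight half-log concentrations up to 100 uM in 0.5% DMSO, duplicate. GSTA2 mRNA by qRT-PCR, normalized to ACTB/GAPDH/POLR2A; bidirectional fit versus DMSO.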

[2] = read-out: Glutamate-cysteine ligase catalytic (GCLC), GCLC (gene 2729); test: LTEA_HepaRG_GCLC: Life Technologies and Expression Analysis (LTEA) Assay for Glutamate-cysteine ligase catalytic (GCLC) using HepaRG (AID 2283498)
Method in brief: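 Differentiated human HepaRG cells, plated 48 h then switched to serum-free induction medium, were exposed in duplicate for 48 h to 8 half-log concentrations topping at 100 uM in 0.5% DMSO. GCLC mRNA was quantified by qRT-PCR against ACTB, GAPDH and POLR2A.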

[3] = read-out: growth arrest and DNA damage 45 (GADD45G), GADD45G (gene 10912); test: LTEA_HepaRG_GADD45G: Life Technologies and Expression Analysis (LTEA) Assay for growth arrest and DNA damage 45 (GADD45G) using HepaRG (AID 2283499)
Method in brief: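 HepaRG, 48 h exposure, top 100 uM, half-log 8-point series, 0.5% DMSO vehicle, duplicates. Readout: GADD45G transcript by qRT-PCR (Fluidigm array), housekeeping-normalised (ACTB/GAPDH/POLR2A). Bidirectional curve fit vs DMSO baseline.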

[4] = read-out: Glutamate-cysteine ligase regulatory (GCLM), GCLM (gene 2730); test: LTEA_HepaRG_GCLM: Life Technologies and Expression Analysis (LTEA) Assay for Glutamate-cysteine ligase regulatory (GCLM) using HepaRG (AID 2283500)
Method in brief: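 Cells were plated, cultured 48 h, switched to serum-free induction medium, then dosed in duplicate for 48 h at eight half-log concentrations up to 100 uM. RNA was then profiled by qRT-PCR; gain or loss versus DMSO was fitted.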

[5] = read-out: Glutathione S-transferase M3 (GSTM3), GSTM3 (gene 2947); test: LTEA_HepaRG_GSTM3: Life Technologies and Expression Analysis (LTEA) Assay for Glutathione S-transferase M3 (GSTM3) using HepaRG (AID 2283501)
Method in brief: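 qRT-PCR read-out of GSTM3 transcript, normalized to three housekeeping genes, from human HepaRG cells after 48 h chemical exposure. Eight-point half-log series, top 100 uM, 0.5% DMSO vehicle; gain or loss fitted relative to DMSO baseline.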

[6] = read-out: Heat shock 70 kDa protein 1 (HSPA1A), gene 3303; test: LTEA_HepaRG_HSPA1A: Life Technologies and Expression Analysis (LTEA) Assay for Heat shock 70 kDa protein 1 (HSPA1A) using HepaRG (AID 2283502)
Method in brief: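 Readout is HSPA1A transcript level by microfluidic qRT-PCR, normalized to three housekeeping genes and analysed for gain or loss of signal relative to 0.5% DMSO. Human HepaRG cultures received test chemicals for 48 h at up to 100 uM.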

[7] = read-out: 3-Hydroxy-3-Methylglutaryl-CoA Synthase 2 (HMGCS2), HMGCS2 (gene 3158); test: LTEA_HepaRG_HMGCS2: Life Technologies and Expression Analysis (LTEA) Assay for 3-Hydroxy-3-Methylglutaryl-CoA Synthase 2 (HMGCS2) using HepaRG (AID 2283504)
Method in brief: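 qRT-PCR read-out of HMGCS2 transcript, normalised to three housekeeping genes, in HepaRG cells after 48 h chemical exposure. Eight-point curves from 100 uM, half-log dilutions, 0.5% DMSO vehicle; gain or loss fitted relative to DMSO baseline.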

HGF (gene 3082) = test: LTEA_HepaRG_HGF: Life Technologies and Expression Analysis (LTEA) Assay for Hepatocyte Growth Facto (HGF) using HepaRG (AID 2283505)
Method in brief: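 HepaRG, 48 h dosing, 8-pt half-log series from 100 uM in 0.5% DMSO, duplicates. Readout: TaqMan qRT-PCR of HGF mRNA, housekeeping-normalized; bidirectional curve fit vs DMSO baseline.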

[8] = read-out: Insulin Like Growth Factor 1 (IGF1), IGF1 (gene 3479); test: LTEA_HepaRG_IGF1: Life Technologies and Expression Analysis (LTEA) Assay for Insulin Like Growth Factor 1 (IGF1) using HepaRG (AID 2283506)
Method in brief: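 HepaRG, plated 48 h, then switched to serum-free induction media; test chemical 8-pt half-log from 100 uM (0.5% DMSO), duplicate, 48 h. Lysis in RLT, TaqMan qRT-PCR, norm. ACTB/GAPDH/POLR2A. Bidirectional fit vs DMSO.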

[9] = read-out: Intercellular Adhesion Molecule 1 (ICAM1), ICAM1 (gene 3383); test: LTEA_HepaRG_ICAM1: Life Technologies and Expression Analysis (LTEA) Assay for Intercellular Adhesion Molecule 1 (ICAM1) using HepaRG (AID 2283507)
Method in brief: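 HepaRG, 48 h exposure, 8-pt half-log series from 100 uM, 0.5% DMSO vehicle, duplicates. Readout: TaqMan qRT-PCR mRNA, housekeeping-normalized (ACTB/GAPDH/POLR2A). Bidirectional curve fit vs DMSO baseline.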

[10] = read-out: Insulin-like growth factor-binding protein 1 (IGFBP1), IGFBP1 (gene 3484); test: LTEA_HepaRG_IGFBP1: Life Technologies and Expression Analysis (LTEA) Assay for Insulin-like growth factor-binding protein 1 (IGFBP1) using HepaRG (AID 2283508)
Method in brief: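 qRT-PCR mRNA read-out (TaqMan, Fluidigm array), normalised to three housekeeping genes; HepaRG cells, 48 h exposure, 8-pt half-log series from 100 uM, 0.5% DMSO vehicle; bidirectional curve fit vs DMSO baseline.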

[11] = read-out: Interleukin 6 (IL6), IL6 (gene 3569); test: LTEA_HepaRG_IL6: Life Technologies and Expression Analysis (LTEA) Assay for Interleukin 6 (IL6) using HepaRG (AID 2283509)
Method in brief: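 Differentiated human HepaRG cells, plated 48 h then switched to serum-free induction medium, were exposed in duplicate for 48 h to eight half-log concentrations up to 100 uM in 0.5% DMSO. IL6 mRNA measured by qRT-PCR, normalized to ACTB/GAPDH/POLR2A.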

[12] = read-out: Interleukin 6 Receptor (IL6R), IL6R (gene 3570); test: LTEA_HepaRG_IL6R: Life Technologies and Expression Analysis (LTEA) Assay for Interleukin 6 Receptor (IL6R) using HepaRG (AID 2283510)
Method in brief: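 Readout is IL6R transcript level by TaqMan qRT-PCR, normalized to three housekeeping genes and fitted bidirectionally against 0.5% DMSO controls. Human HepaRG cells received chemicals for 48 h in serum-free induction medium, highest concentration 100 uM.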

[13] = read-out: Potassium channel subfamily K member 1 (KCNK1), KCNK1 (gene 3775); test: LTEA_HepaRG_KCNK1: Life Technologies and Expression Analysis (LTEA) Assay for Potassium channel subfamily K member 1 (KCNK1) using HepaRG (AID 2283511)
Method in brief: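 Differentiated human HepaRG cells in serum-free induction medium were exposed in duplicate for 48 h to 8 half-log concentrations up to 100 uM in 0.5% DMSO. KCNK1 mRNA was measured by TaqMan qRT-PCR, normalized to ACTB, GAPDH and POLR2A, and fitted bidirectionally versus DMSO.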

[14] = read-out: Keratin 19 (KRT19), KRT19 (gene 3880); test: LTEA_HepaRG_KRT19: Life Technologies and Expression Analysis (LTEA) Assay for Keratin 19 (KRT19) using HepaRG (AID 2283512)
Method in brief: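 HepaRG, 48 h chemical exposure, 8-pt half-log CRC from 100 uM, 0.5% DMSO vehicle, duplicates. Readout: TaqMan qRT-PCR of KRT19 mRNA, housekeeping-normalized (ACTB/GAPDH/POLR2A). Bidirectional fit vs DMSO baseline.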

[15] = read-out: JUN Transcription Factor, JUN (gene 3725); test: LTEA_HepaRG_JUN: Life Technologies and Expression Analysis (LTEA) Assay for JUN Transcription Factor using HepaRG (AID 2283513)
Method in brief: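 Cells plated 48 h, medium switched to serum-free induction medium, then dosed 48 h (100 uM top, half-log dilutions, 0.5% DMSO). RNA isolated; JUN measured by qRT-PCR against three housekeeping genes; gain or loss fitted relative to DMSO.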

[16] = read-out: Lipase C (LIPC), LIPC (gene 3990); test: LTEA_HepaRG_LIPC: Life Technologies and Expression Analysis (LTEA) Assay for Lipase C (LIPC) using HepaRG (AID 2283514)
Method in brief: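 Differentiated human HepaRG cells in serum-free induction medium were exposed in duplicate for 48 h to eight concentrations (top 100 uM, half-log steps, 0.5% DMSO). LIPC mRNA was quantified by TaqMan qRT-PCR, normalized to ACTB, GAPDH and POLR2A, with bidirectional fitting versus DMSO.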

[17] = read-out: Lipoprotein lipase (LPL), LPL (gene 4023); test: LTEA_HepaRG_LPL: Life Technologies and Expression Analysis (LTEA) Assay for Lipoprotein lipase (LPL) using HepaRG (AID 2283515)
Method in brief: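 Differentiated human HepaRG cells in serum-free induction medium were exposed in duplicate for 48 h to eight half-log concentrations (top 100 uM) in 0.5% DMSO. LPL mRNA was quantified by TaqMan qRT-PCR, normalized to ACTB, GAPDH and POLR2A.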

[18] = read-out: MicroRNA 122 (MIR122), gene 406906; test: LTEA_HepaRG_MIR122: Life Technologies and Expression Analysis (LTEA) Assay for MicroRNA 122 (MIR122) using HepaRG (AID 2283516); also: the transcript read is the microRNA miR-122
Method in brief: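 HepaRG plated 48 h, switched to serum-free induction medium, then treated in duplicate for 48 h (100 uM top, half-log steps, 0.5% DMSO vehicle). RNA isolated, qRT-PCR performed, concentration-response fitted both directions relative to DMSO.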

[19] = read-out: matrix metalloproteinase-10 (MMP10), MMP10 (gene 4319); test: LTEA_HepaRG_MMP10: Life Technologies and Expression Analysis (LTEA) Assay for matrix metalloproteinase-10 (MMP10) using HepaRG (AID 2283517)
Method in brief: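 HepaRG, collagen I, ~100,000 cells/well; serum-free induction medium; 48 h exposure, duplicate, 8-pt half-log to 100 uM, 0.5% DMSO. Readout: TaqMan qRT-PCR, normalized to ACTB/GAPDH/POLR2A; bidirectional fit vs DMSO.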

Measured: outcome

O=C(CCl)c1ccccc1
inactive: all assays above

N#CCCCCC#N
inactive: all assays above

O=[N+]([O-])c1ccc(Cl)cc1
inactive: all assays above
